Test results as given in ChEMBL document CHEMBL1961873, “Compounds: GSK PKIS; Assays: Nanosyn kinase panel” (2012).
Values joined by “and” are separate entries in the source; they are usually repeats but may differ in a detail not shown here. Equal entries are not always repeated.

biological target: T1, Inhibitor of nuclear factor kappa-B kinase subunit beta (Homo sapiens) (UniProt O14920); conditions: at 1 µM
T1 sequence (whole entry): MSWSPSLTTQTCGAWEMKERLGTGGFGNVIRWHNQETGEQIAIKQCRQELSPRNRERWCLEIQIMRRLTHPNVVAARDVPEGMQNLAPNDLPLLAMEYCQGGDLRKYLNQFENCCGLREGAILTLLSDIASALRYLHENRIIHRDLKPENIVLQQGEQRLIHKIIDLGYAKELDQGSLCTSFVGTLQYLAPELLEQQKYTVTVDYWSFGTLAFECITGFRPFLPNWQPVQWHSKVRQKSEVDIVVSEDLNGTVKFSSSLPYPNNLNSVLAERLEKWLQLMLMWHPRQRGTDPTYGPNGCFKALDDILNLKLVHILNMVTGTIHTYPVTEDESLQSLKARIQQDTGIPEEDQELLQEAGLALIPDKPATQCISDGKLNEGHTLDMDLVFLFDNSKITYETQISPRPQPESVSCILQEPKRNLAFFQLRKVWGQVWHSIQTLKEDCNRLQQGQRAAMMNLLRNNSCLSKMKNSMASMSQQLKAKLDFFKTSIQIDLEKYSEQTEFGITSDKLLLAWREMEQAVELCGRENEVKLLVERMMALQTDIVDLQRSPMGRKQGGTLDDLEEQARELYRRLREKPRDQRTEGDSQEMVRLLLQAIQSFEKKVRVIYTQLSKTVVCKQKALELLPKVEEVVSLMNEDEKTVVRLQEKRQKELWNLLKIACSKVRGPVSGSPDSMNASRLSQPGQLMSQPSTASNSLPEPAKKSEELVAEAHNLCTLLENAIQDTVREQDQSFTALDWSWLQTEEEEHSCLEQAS
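Also: reported as mean inhibition, from the GSK PKIS screening set.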

| Compound | inhibition |
| --- | --- |
| Cc1ccc(-c2cc3c(NC(=O)C4CC4)ncnc3o2)cc1 | 4.2% |
| Nc1nccc(-c2c(-c3ccc(F)cc3)ncn2C2CCNCC2)n1 | -2.15% and 0.23% |
| CS(=O)(=O)Nc1ccc(-c2ccc3c(NC(=O)C4CC4)n[nH]c3c2)cc1 | 1.2% |
| Cn1c(-c2nonc2N)nc2cnccc21 | 1.73% |
| Cc1cc(O)cc(C)c1/C=C/c1cncc(C(N)=O)c1 | 1.13% |
| CNC(=O)c1sc(-n2cnc3cc(OC)c(OC)cc32)cc1OCc1ccccc1C(F)(F)F | 2.57% |
| COC(=O)Nc1nc2ccc(Oc3ccc(NC(=O)Nc4cc(C(F)(F)F)ccc4F)cc3)cc2s1 | -1.14% |
| COc1cc2c(cc1Nc1nc(Nc3cccc(F)c3C(N)=O)c3cc[nH]c3n1)N(C(=O)CN1CCN(C(C)C)CC1)CC2 | 1.47% |
| CS(=O)(=O)CCNCc1ccoc1-c1ccc2ncnc(Nc3ccc(OCc4ccccc4)cc3)c2c1 | 0.42% |
| O=C(O[C@H]1CN[C@H](C#Cc2cc3ncnc(Nc4ccc5c(cnn5Cc5ccccc5)c4)c3s2)C1)N1CCOCC1 | -0.9% |
| COc1c(C(N)=O)cc(-c2ccc(Cl)cc2)cc1-c1ccc(S(N)(=O)=O)cc1 | 4.61% |
| CCS(=O)(=O)c1ccc(OC)c(Nc2ncc(-c3cccc(C(C)=O)c3)o2)c1 | 5.04% |
| CNC(=O)c1ncccc1Nc1nc(Nc2cc3c(cc2OC)CCCN3C(=O)CN(C)C)nc2[nH]ccc12 | -0.65% |
| CC(C)c1ccc(-c2cc(-c3c[nH]nc3-c3ccccn3)ccn2)cc1 | -0.35% |
| Fc1cccc(COc2ccc(Nc3ncncc3C#Cc3ccccc3)cc2Cl)c1 | 9.35% |
| FC(F)(F)CNc1nccc(-c2cnn3ncccc23)n1 | 5.42% |

| Compound | inhibition |
| --- | --- |
| CN1CCC(C(=O)Nc2n[nH]c3nc(-c4ccc(O)cc4)c(Br)cc23)CC1 | 12.8% and 4.3% |
| CS(=O)(=O)CCNCc1ccc(-c2ccc3ncnc(Nc4ccc(OCc5ccccc5)cc4)c3c2)o1 | 5.3% |
| O=C1Nc2ccccc2/C1=C1\CCc2cc(O)ccc21 | 5.64% |
| CNC(=O)c1cncc(/C=C/c2ccccc2C)c1 | 5.04% |
| NC(=O)c1ccc2c(-c3ccnc(NCCCO)n3)c(-c3ccc(F)cc3)nn2c1 | 2.1% |
| N#Cc1cccc(Nc2ncc(-c3ccccc3)o2)c1 | 5.96% |
| CN1CCN(Cc2ccc(-c3cc4ncnc(Nc5ccc(OCc6cccc(F)c6)c(Cl)c5)c4s3)o2)CC1 | 3.27% and 6.18% |
| NS(=O)(=O)c1cccc(N/C=C2\C(=O)Nc3ccccc32)c1 | 4.39% |
| COc1ccc(Nc2ncc(-c3ccccc3)o2)cc1OC | 4.83% |
| CCn1c(-c2nonc2N)nc2cncc(C(=O)NCCNC)c21 | 7.92% |
| NS(=O)(=O)c1ccc(N/N=C2\C(=O)Nc3cccc(CCc4ccncc4)c32)cc1 | -2.12% |
| c1ccc(-c2n[nH]cc2-c2ccnc(-c3ccc(OCCn4ccnc4)cc3)c2)nc1 | -0.43% |
| c1cnn2ncc(-c3ccnc(NCCCN4CCOCC4)n3)c2c1 | 4.44% |
| CCN1CCC(C(=O)Nc2n[nH]c3nnc(-c4cccc(F)c4F)cc23)CC1 | -2.63% |
| O=C(Nc1n[nH]c2nnc(-c3cccnc3)cc12)C1CC1 | 1.04% |
